The supplement of paper PMC12350171
Structures can show the parent of a compound that is named as a salt.

Experiments:
Details in all cases: 20 µM
[1] = tested on: Salmonella enterica typhimurium; assay: growth AUC normalised to DMSO control (fraction of control); higher = less growth inhibition, active = hit call of the paper
How it was run: (§1)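 Pathogens passaged twice anaerobically were inoculated at a starting OD578 of 0.01 into pre-reduced mGAM plates with drug at 20 μM and 1% DMSO, sealed with breathable membranes. Haemophilus parainfluenzae medium was supplemented with hemin and NAD. OD578 was read hourly for 24 h, with three biological replicates. Growth-curve AUC was computed by the trapezoidal rule up to the exponential-to-stationary transition and normalised to DMSO controls on the same plate.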

Shigella flexneri = assay: as above
How it was run: as §1

Vibrio cholerae = assay: as above
How it was run: as §1

[2] = tested on: Yersinia pseudotuberculosis; assay: as above
How it was run: as §1

P. vulgatus RND KO = assay: growth AUC normalised to DMSO control (median) (fraction of control); higher = less growth inhibition, active = hit call of the paper
How it was run: (§2)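 After two overnight anaerobic passages, strains were inoculated at OD578 0.01 into mGAM in 96-well plates containing approved-drug library compounds at 20 μM and 1% DMSO. Growth was followed by reading OD578 hourly for 24 h within an anaerobic incubator. Area under the curve, taken by the trapezoidal rule up to the start of stationary phase, was normalised to same-plate vehicle wells, and the median of three biological replicates is listed.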

P. vulgatus WT = assay: as above
How it was run: as §2

[3] = tested on: S. enterica typhimurium WT; assay: as above
How it was run: as §2

[4] = tested on: S. enterica typhimurium tolC KO; assay: as above
How it was run: as §2

Measured: growth AUC normalised to DMSO control
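Wherever growth AUC normalised to DMSO control (median) is given: active when median AUC fell below 0.1.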

CCOC(=O)C1=C[C@]2(CC)CCCN3CCc4c(n1c1ccccc41)[C@@H]32 [Vinpocetine]
inactive: [1] 0.974 | Shigella flexneri 1.03 | Vibrio cholerae 0.904 | [2] 1.01 | P. vulgatus RND KO 1 | P. vulgatus WT 0.988 | [3] 1 | [4] 0.972

CCCCNc1c(C(=O)OCC)c(C)nc2c1cnn2CC [Tracazolate hydrochloride]
inactive: [1] 1 | Shigella flexneri 1.03 | Vibrio cholerae 1.04 | [2] 0.996 | P. vulgatus RND KO 0.978 | P. vulgatus WT 0.983 | [3] 0.999 | [4] 0.952

CN(C)[C@@H]1C(=O)C(C(=O)NCNCCCC[C@H](N)C(=O)O)=C(O)[C@@]2(O)C(=O)C3=C(O)c4c(O)cccc4[C@@](C)(O)[C@H]3C[C@@H]12 [Lymecycline]
inactive: Shigella flexneri 0.947 | [2] 1.01 | P. vulgatus RND KO 0.779 | P. vulgatus WT 0.835 | [3] 0.94 | [4] 0.94
active: [1] 0.903 | Vibrio cholerae 0.448

NS(=O)(=O)c1cc(C(=O)O)cc(N2CCCC2)c1Oc1ccccc1 [Piretanide]
inactive: [1] 1.03 | Shigella flexneri 1.07 | Vibrio cholerae 1.08 | [2] 1.01 | P. vulgatus RND KO 1.06 | P. vulgatus WT 1.07 | [3] 1 | [4] 0.997

CC(C)NCC(O)COc1cccc2[nH]ccc12 (stereo unspecified) [Pindolol]
inactive: [1] 1.01 | Shigella flexneri 1.04 | Vibrio cholerae 1.03 | [2] 0.978 | P. vulgatus RND KO 1.05 | P. vulgatus WT 1.08 | [3] 1 | [4] 1.01

NC(CO)C(=O)NNCc1ccc(O)c(O)c1O (stereo unspecified) [Benserazide hydrochloride]
inactive: [1] 1 | Shigella flexneri 1 | Vibrio cholerae 1.01 | [2] 0.942 | P. vulgatus RND KO 0.969 | P. vulgatus WT 0.973 | [3] 0.982 | [4] 1

Cc1c(NC(=O)c2cccnc2)c(=O)n(-c2ccccc2)n1C [Nifenazone]
inactive: [1] 0.976 | Shigella flexneri 1 | Vibrio cholerae 1.01 | [2] 1.01 | P. vulgatus RND KO 0.997 | P. vulgatus WT 1 | [3] 1.01 | [4] 0.996

NS(=O)(=O)c1cc2c(cc1C(F)(F)F)NC(Cc1ccccc1)NS2(=O)=O (stereo unspecified) [Bendroflumethiazide]
inactive: [1] 1 | Shigella flexneri 1.01 | Vibrio cholerae 0.997 | [2] 1.01 | P. vulgatus RND KO 0.962 | P. vulgatus WT 0.977 | [3] 1.01 | [4] 0.993

CCOC(=O)Nc1ccc2c(c1)N(C(=O)CCN1CCOCC1)c1ccccc1S2 [Moricizine hydrochloride]
inactive: [1] 1.01 | Shigella flexneri 0.997 | Vibrio cholerae 0.942 | [2] 1.01 | P. vulgatus RND KO 0.766 | P. vulgatus WT 0.638 | [3] 1.01 | [4] 0.957

CC(C)NCC(O)c1cc(O)cc(O)c1 (stereo unspecified) [Metaproterenol sulfate]
inactive: [1] 0.995 | Shigella flexneri 0.967 | Vibrio cholerae 0.998 | [2] 0.988 | P. vulgatus RND KO 0.986 | P. vulgatus WT 1 | [3] 1.01 | [4] 0.997

CCCCCN(C)CCC(O)(P(=O)(O)O)P(=O)(O)O [Ibandronate sodium]
inactive: [1] 0.982 | Shigella flexneri 0.98 | Vibrio cholerae 0.992 | [2] 1.01 | P. vulgatus RND KO 0.998 | P. vulgatus WT 1.01 | [3] 0.99 | [4] 1

COC1=C(OC)C(=O)C(CCCCCCCCCCO)=C(C)C1=O [Idebenone]
inactive: [1] 1.02 | Shigella flexneri 1.01 | Vibrio cholerae 0.989 | [2] 1.02 | P. vulgatus RND KO 0.913 | P. vulgatus WT 0.95 | [3] 1.01 | [4] 0.972

CC(C)NCC(O)c1ccc(O)c(O)c1 (single isomer, unassigned; (-)) [(-) Isoproterenol hydrochloride]
inactive: [1] 1.01 | Shigella flexneri 1.03 | Vibrio cholerae 1.05 | [2] 1.02 | P. vulgatus RND KO 0.979 | P. vulgatus WT 0.967 | [3] 1 | [4] 0.992

CCN(CC)CCOc1ccc(C(=C(Cl)c2ccccc2)c2ccccc2)cc1 [(Z,E) Clomiphene citrate]
inactive: [1] 1.02 | Shigella flexneri 1.02 | Vibrio cholerae 1.01 | [2] 1.02 | P. vulgatus RND KO 0.902 | P. vulgatus WT 0.964 | [3] 1.01 | [4] 0.983

CC(=O)N(CC(O)CO)c1c(I)c(C(=O)NCC(O)CO)c(I)c(C(=O)NCC(O)CO)c1I (stereo unspecified) [Iohexol]
inactive: [1] 0.997 | Shigella flexneri 0.968 | Vibrio cholerae 0.995 | [2] 1 | P. vulgatus RND KO 1.01 | P. vulgatus WT 0.978 | [3] 0.999 | [4] 1.01

Cc1ccc(-c2ncc(Cl)cc2-c2ccc(S(C)(=O)=O)cc2)cn1 [Etoricoxib]
inactive: [1] 1.01 | Shigella flexneri 1.03 | Vibrio cholerae 1.03 | [2] 0.989 | P. vulgatus RND KO 1.01 | P. vulgatus WT 1.03 | [3] 0.972 | [4] 0.978

CC(=O)O[C@]1(C(C)=O)CC[C@H]2[C@@H]3C=C(Cl)C4=CC(=O)[C@@H]5C[C@@H]5[C@]4(C)[C@H]3CC[C@@]21C [Cyproterone acetate]
inactive: [1] 1 | Shigella flexneri 1.01 | Vibrio cholerae 1 | [2] 0.994 | P. vulgatus RND KO 0.896 | P. vulgatus WT 0.907 | [3] 1 | [4] 0.953

CCCCc1nc(Cl)c(CO)n1Cc1ccc(-c2ccccc2-c2nnn[nH]2)cc1 [Losartan]
inactive: [1] 1.03 | Shigella flexneri 1.03 | Vibrio cholerae 1.04 | [2] 1.02 | P. vulgatus RND KO 0.974 | P. vulgatus WT 0.977 | [3] 1 | [4] 0.995

CCOC(=O)n1ccn(C)c1=S [Carbimazole]
inactive: [1] 0.98 | Shigella flexneri 1 | Vibrio cholerae 0.981 | [2] 0.998 | P. vulgatus RND KO 0.993 | P. vulgatus WT 1.01 | [3] 0.996 | [4] 1.01

CCCCN(CCCC)CCC(O)c1cc2c(Cl)cc(Cl)cc2c2cc(C(F)(F)F)ccc12 (stereo unspecified) [Halofantrine hydrochloride]
inactive: [1] 0.944 | Shigella flexneri 1.04 | Vibrio cholerae 1.06 | [2] 1.03 | P. vulgatus RND KO 1.06 | P. vulgatus WT 1.11 | [3] 1.02 | [4] 1.01

Cc1c(N)c(=O)n(-c2ccccc2)n1C [Ampyrone]
inactive: [1] 0.996 | Shigella flexneri 0.998 | Vibrio cholerae 0.965 | [2] 0.986 | P. vulgatus RND KO 1.04 | P. vulgatus WT 1 | [3] 1 | [4] 1

CCCCOc1ccc(OCCCN2CCOCC2)cc1 [Pramoxine hydrochloride]
inactive: [1] 0.998 | Shigella flexneri 1.01 | Vibrio cholerae 1 | [2] 0.983 | P. vulgatus RND KO 1.04 | P. vulgatus WT 1.03 | [3] 1 | [4] 0.988

CCCNCC(O)COc1ccccc1C(=O)CCc1ccccc1 (stereo unspecified) [Propafenone hydrochloride]
inactive: [1] 1 | Shigella flexneri 0.994 | Vibrio cholerae 0.979 | [2] 0.99 | P. vulgatus RND KO 1.03 | P. vulgatus WT 1.05 | [3] 0.988 | [4] 0.948

CO[C@H]1/C=C/O[C@@]2(C)Oc3c(C)c(O)c4c(O)c(c5c(nc6cc(C)ccn65)c4c3C2=O)NC(=O)/C(C)=C\C=C\[C@H](C)[C@H](O)[C@@H](C)[C@@H](O)[C@@H](C)[C@H](OC(C)=O)[C@@H]1C [Rifaximin]
active: [1] 0.477 | Shigella flexneri 0.56 | [2] 0.0303 | P. vulgatus RND KO 0.0137 | P. vulgatus WT 0.00787 | [4] 0.0409
inactive: Vibrio cholerae 1.1 | [3] 0.217

CC[N+](C)(CC)CCOC(=O)C1c2ccccc2Oc2ccccc21 [Methantheline bromide]
inactive: [1] 1 | Shigella flexneri 1.01 | Vibrio cholerae 0.973 | [2] 1 | P. vulgatus RND KO 0.972 | P. vulgatus WT 0.981 | [3] 1 | [4] 0.995

N/C(=N\C(=O)c1nc(Cl)c(N)nc1N)NCc1ccccc1 [Benzamil hydrochloride]
inactive: [1] 0.972 | Shigella flexneri 0.986 | Vibrio cholerae 0.99 | [2] 0.998 | P. vulgatus RND KO 0.996 | P. vulgatus WT 0.991 | [3] 0.998 | [4] 0.984

CC1(C)O[C@@H]2C[C@H]3[C@@H]4C[C@H](F)C5=CC(=O)C=C[C@]5(C)[C@H]4[C@@H](O)C[C@]3(C)[C@]2(C(=O)CO)O1 [Flunisolide]
inactive: [1] 1.01 | Shigella flexneri 1.05 | Vibrio cholerae 1.06 | [2] 0.984 | P. vulgatus RND KO 1.03 | P. vulgatus WT 1.05 | [3] 1 | [4] 1.01
